Rows were chosen to be rich in hits. Some 3.2% of all compounds tested hit in one or more screens of this group.
DAGLB inhibitor: diacylglycerol lipase beta (human) inhibition. HEK293T DAGLB membrane lysate, EnzChek fluorogenic substrate. inhibition, % at 5.17 µM. 0.059% of 340,000 active. AID 504411; in the data active = inhibition above about 34%;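 also: 0% = enzyme with vehicle and 100% = wells lacking enzyme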
Target sequence (Q8NCG7 whole entry, looked up): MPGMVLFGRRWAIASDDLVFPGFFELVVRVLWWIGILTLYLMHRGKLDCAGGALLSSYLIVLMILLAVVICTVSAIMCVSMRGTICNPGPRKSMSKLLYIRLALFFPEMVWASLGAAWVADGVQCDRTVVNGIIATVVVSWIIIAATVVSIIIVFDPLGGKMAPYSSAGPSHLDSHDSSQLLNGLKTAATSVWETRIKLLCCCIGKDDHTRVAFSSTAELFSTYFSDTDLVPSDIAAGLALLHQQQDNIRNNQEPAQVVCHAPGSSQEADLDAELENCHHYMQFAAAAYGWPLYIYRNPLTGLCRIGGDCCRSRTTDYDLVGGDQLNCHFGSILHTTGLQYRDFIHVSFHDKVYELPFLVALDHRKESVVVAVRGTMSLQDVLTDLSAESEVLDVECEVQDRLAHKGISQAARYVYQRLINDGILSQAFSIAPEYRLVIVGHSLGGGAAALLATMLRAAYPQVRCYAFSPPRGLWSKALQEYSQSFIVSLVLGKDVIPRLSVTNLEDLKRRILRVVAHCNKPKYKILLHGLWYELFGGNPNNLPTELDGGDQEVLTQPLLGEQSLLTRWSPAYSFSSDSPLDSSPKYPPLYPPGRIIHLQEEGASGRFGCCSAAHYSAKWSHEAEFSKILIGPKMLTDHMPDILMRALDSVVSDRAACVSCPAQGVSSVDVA
NadD inh: blocks S. aureus nicotinate mononucleotide adenylyltransferase; purified NadD enzyme, colorimetric absorbance read-out; inhibition, % at 20 µM; 0.78% of 360,000 active; AID 602399; in the data active = inhibition above about 26%
MsrA inh: inhibits bovine methionine sulfoxide reductase A; purified bovine MsrA, absorbance read-out; inhibition, % at 15.5 µM; 0.75% of 360,000 active; AID 651718; in the data active = inhibition above about 4.5%;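 also: 0% = vehicle wells with enzyme and 100% = reference inhibitor wells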
bovine MsrA act: bovine methionine sulfoxide reductase A activation; purified bovine MsrA, absorbance read-out; 0.3% of 360,000 active; activation, % at 10.6 µM; in the data active = activation above about 7.5%;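 also: 0% = vehicle and 100% = reference activator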
rCAG RNA binder: r(CAG) repeat RNA binding. 1.3% of 370,000 active. inhibition, % at 3 µM. TO-PRO-1 dye displacement fluorescence;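 active = inhibition above the plate cutoff, the mean of all test compounds on that plate plus 3 SD, cut at about 35% in these data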;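 also: 0% = DMSO alone and 100% = 100 µM mitoxantrone as full dye displacement; higher means more dye released from RNA so lower well fluorescence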
Pemphigus Ab inh: human desmoglein-3 autoantibody binding inhibition; binding (percent of control), % at 10 µM; DSG3-coupled beads, scFv-anti-DSG3-GFP binding, flow cytometry; hits give low values; 0.48% of 310,000 active;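 active = binding more than 3 SD below its plate's average and above zero; inconclusive = below that plate limit but binding exactly zero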;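 also: hits lower antibody fragment binding to DSG3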
* = called active by the depositor.

What do the screens show for `N#C/C(=C(/O)CN1CCN(c2ccccc2F)CC1)c1nc(-c2ccc(Cl)cc2)cs1`?
DAGLB inhibitor: 10.5; NadD inh: 10.1; MsrA inh: 0.7; bovine MsrA act: -12.4; rCAG RNA binder: 23.4; Pemphigus Ab inh: 60.4*

Results for CCOC(=O)c1nn(-c2ccc3c(c2)OCO3)cc1O ?
DAGLB inhibitor: -1.6; NadD inh: -1.8; MsrA inh: 5.9*; bovine MsrA act: 2.6; rCAG RNA binder: 6.5; Pemphigus Ab inh: 105.5

How did CC(C)CC1C(=O)N(Cc2cn(CC3CCCCC3)nn2)CCS(=O)(=O)N1Cc1ccc(-c2cccc(CO)c2)cc1 (stereo not drawn) do in these assays?
DAGLB inhibitor: -1.7; NadD inh: -1.0; MsrA inh: -0.1; bovine MsrA act: -1.0; rCAG RNA binder: 8.1

Results for CN(C)NC1=CC(=[N+]2CCCC2)CC(C)(C)C1 ?
DAGLB inhibitor: 2.1; NadD inh: -2.0; MsrA inh: 1.4; bovine MsrA act: -4.6; rCAG RNA binder: -3.2; Pemphigus Ab inh: 109.0

How did NS(=O)(=O)c1ccc(NC(=O)COc2ccc(C(=O)c3ccc(F)cc3)cc2)cc1 do in these assays?
DAGLB inhibitor: 1.1; NadD inh: 8.4; MsrA inh: 0.9; bovine MsrA act: -2.8; rCAG RNA binder: 22.9; Pemphigus Ab inh: 54.0*

Results for Nc1nc2ccc([N+](=O)[O-])cc2[nH]1 ?
DAGLB inhibitor: 1.9; NadD inh: -0.2; MsrA inh: 2.2; bovine MsrA act: -1.1; rCAG RNA binder: 2.2; Pemphigus Ab inh: 88.4

How did O=C(O)c1cccc(-n2sc3ccccc3c2=O)c1 do in these assays?
DAGLB inhibitor: 0.6; NadD inh: -5.4; MsrA inh: 1.6; bovine MsrA act: 17.4*; rCAG RNA binder: -3.0; Pemphigus Ab inh: 60.8*

How did Cc1[nH][nH]c(=O)c1C(c1ccc(-c2ccc(Cl)c(Cl)c2)o1)c1c(C)[nH][nH]c1=O do in these assays?
DAGLB inhibitor: -8.5; NadD inh: 24.6; MsrA inh: -0.5; bovine MsrA act: -7.6; rCAG RNA binder: 37.9*; Pemphigus Ab inh: 101.4

How did CCOC(=O)c1[nH]c2ccccc2c1NC(=O)c1ccc2c(c1)OCO2 do in these assays?
DAGLB inhibitor: -2.3; NadD inh: -2.6; MsrA inh: 0.0; bovine MsrA act: -7.2; rCAG RNA binder: 4.8; Pemphigus Ab inh: -8.4*

How did Cc1[nH]n(C(N)=S)c(=O)c1N=Nc1cc(-c2ccc(Br)cc2)[nH]n1 do in these assays?
NadD inh: 42.6*; MsrA inh: 0.5; bovine MsrA act: -5.9; rCAG RNA binder: 12.0; Pemphigus Ab inh: 98.5

What do the screens show for `Cc1ccc(-c2csc(Nc3ccc(C(=O)O)cc3)[n+]2Cc2ccccc2)cc1`?
DAGLB inhibitor: -0.8; NadD inh: 44.3*; MsrA inh: -1.1; bovine MsrA act: -12.9; rCAG RNA binder: 1.1; Pemphigus Ab inh: 94.8

Results for CC(C)(C)c1cc(NC(=O)Nc2ccccc2)no1 ?
DAGLB inhibitor: -5.2; NadD inh: -7.1; MsrA inh: -0.6; bovine MsrA act: 8.2*; rCAG RNA binder: -0.5; Pemphigus Ab inh: 102.0

How did COC(=O)[C@]12C[C@H](CC(=O)N3CCOCC3)C(=O)N(Cc3ccc(Cl)cc3Cl)C1=C[C@H](C1CCCC1)O[C@@H]2C do in these assays?
rCAG RNA binder: 4.2

Results for CSc1ccc(NC(=O)C2(C)CCN2C(=O)Cc2ccc(C(C)(C)C)cc2)cc1 (stereo not drawn) ?
NadD inh: -3.2; MsrA inh: -1.6; bovine MsrA act: 1.8; rCAG RNA binder: -0.4

What do the screens show for `O=C(CCN1C(=O)CC1c1ccco1)N1CCOCC1` (stereo not drawn)?
NadD inh: 6.5; bovine MsrA act: -3.5

Results for CCOC(=O)CC1(NC(=O)c2cc(COc3cccc(OC)c3)on2)CCCCC1 ?
DAGLB inhibitor: -8.7; NadD inh: -3.7; MsrA inh: 0.4; bovine MsrA act: -1.4; rCAG RNA binder: -4.4; Pemphigus Ab inh: 81.3*

Results for COc1ccc(/C=N/NC(=O)c2nc(-c3ccccc3)n(-c3ccccc3)n2)c(O)c1 ?
DAGLB inhibitor: 8.2; NadD inh: 41.4*; MsrA inh: 2.5; bovine MsrA act: -8.3; rCAG RNA binder: 10.5; Pemphigus Ab inh: 95.1

How did O=C(Cc1ccccc1)Nc1c2c(nn1-c1cccc(Cl)c1)CS(=O)(=O)C2 do in these assays?
DAGLB inhibitor: 0.8; NadD inh: -1.6; MsrA inh: 1.8; bovine MsrA act: 0.5; rCAG RNA binder: 4.3; Pemphigus Ab inh: 86.1*

How did CCC(C(=O)Nc1c(C)cccc1C)n1c(-c2ccc(-c3ccccc3)cc2)nc2ccccc21 (stereo not drawn) do in these assays?
MsrA inh: 2.5; rCAG RNA binder: 11.6

Results for CN1CCN(C2=C(NS(=O)(=O)c3ccccc3)C(=O)c3ccccc3C2=O)CC1 ?
DAGLB inhibitor: 0.6; NadD inh: -1.9; bovine MsrA act: 15.4*; Pemphigus Ab inh: 102.0

How did COc1cc2ccccc2cc1C(=O)NC(=S)Nc1nnn(C)n1 do in these assays?
DAGLB inhibitor: 0.7; NadD inh: 7.3; MsrA inh: 1.4; bovine MsrA act: -1.2; rCAG RNA binder: 0.5; Pemphigus Ab inh: -8.3*

Results for CC(C=NNc1ccc([N+](=O)[O-])cn1)=Cc1ccccc1 ?
DAGLB inhibitor: 2.8; NadD inh: 9.5; MsrA inh: -0.6; bovine MsrA act: -2.6; rCAG RNA binder: 3.6; Pemphigus Ab inh: 96.8

What do the screens show for `O=[N+]([O-])c1ccc(S(=O)(=O)CC2CSc3nc4ccccc4n32)cc1` (stereo not drawn)?
DAGLB inhibitor: -4.4; NadD inh: 4.2; MsrA inh: 0.0; bovine MsrA act: -14.6; rCAG RNA binder: 3.6; Pemphigus Ab inh: -10.4*

What do the screens show for `CCCNC(=O)CCn1nc(-c2ccc(Cl)cc2)c2ccccc2c1=O`?
DAGLB inhibitor: -0.1; NadD inh: -7.9; MsrA inh: -0.3; bovine MsrA act: -2.2; rCAG RNA binder: -1.3; Pemphigus Ab inh: 79.8*

Results for C=C(Br)CN1[C@@H](Cc2ccccc2)[C@H](O)[C@@]23C=C[C@@H](C[C@@H]2S1(=O)=O)O3 ?
DAGLB inhibitor: -1.8; NadD inh: -4.3; MsrA inh: -0.3; bovine MsrA act: -4.5; rCAG RNA binder: -2.6; Pemphigus Ab inh: 85.5*

What do the screens show for `CCOC(=O)[C@@]12CCCC=C1N(CCc1ccc(Cl)cc1)C(=O)[C@H]2CC(=O)N1CCCC1`?
rCAG RNA binder: 5.6

Results for CN(c1ccccc1)S(=O)(=O)c1cccc(C(=O)Nc2nccs2)c1 ?
DAGLB inhibitor: 1.8; NadD inh: 3.2; MsrA inh: 0.8; bovine MsrA act: -6.9; rCAG RNA binder: 1.5; Pemphigus Ab inh: 102.3

What do the screens show for `COc1ccc(C(=O)c2sc(Nc3ccccc3)nc2C)cc1`?
DAGLB inhibitor: -2.8; NadD inh: -5.0; MsrA inh: 1.4; bovine MsrA act: -1.4; rCAG RNA binder: 2.9; Pemphigus Ab inh: 98.5

Results for O=C(NN=C1CCCCC1)c1ccccc1-n1cccc1 ?
DAGLB inhibitor: -1.5; NadD inh: -5.2; MsrA inh: -0.6; bovine MsrA act: 4.3; rCAG RNA binder: -0.6; Pemphigus Ab inh: 107.5

Screening results as filed in PubChem BioAssay.
